# Data as given in PubChem BioAssay (Tox21).
# Several values for one entry are separate records, joined by “and”; a condition that tells them apart may be missing. Equal entries are not always repeated. Records with an inconclusive call do not appear. A call without a number means that no potency is given here. More than one record can exist for a structure, and the calls need not agree. Activity calls are given as the source filed them. Unless noted, the call rests on the fitted dose curve; in most records, active means well fitted curve in the direction sought with a large enough effect in the repeat runs; inconclusive means weak or mixed curves; inactive means no such curve, though single readings can be large; an effect the other way counts as inactive or inconclusive.
# Assays:
# [1] = A CellTox Green Cytotoxicity Assay to monitor cytotoxicity in HepG2 cells - 8 hour (AID 1224890); conditions: CellTox Green fluorescence; series mostly up to 76.8 µM; further: nearly all actives have a fitted effect of over 45% in size; further: potency means the concentration at half of the fitted maximal effect
# Procedure, shortened: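 HepG2 cells were seeded together with the CellTox Green dye at 600 cells/well, left 5 h at 37 C/5% CO2, then given compounds in DMSO. Fluorescence from dye bound to dead-cell DNA was read repeatedly over 40 h of treatment at 37 C.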
# [2] = qHTS assay to identify small molecule antagonists of the estrogen receptor alpha (ER-alpha) signaling pathway using the BG1 cell line in the presence of 0.1 nM 17-beta-estradiol - cell viability counter screen (AID 1259241); conditions: VM7Luc4E2 (BG1) viability, CellTiter-Fluor protease, 22 h, 0.1 nM estradiol agonist added; series mostly up to 92.4 µM; further: nearly all actives have a fitted effect of over 40% in size; further: potency means the concentration at half of the fitted maximal effect
# Procedure, shortened: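 Viability in VM7Luc4E2 cells after 22 hr compound exposure under 0.1 nM 17beta-estradiol stimulation, by CellTiter-Fluor.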
# [3] = qHTS assay to identify small molecule antagonists of the androgen receptor (AR) signaling pathway using the MDA cell line in the presence of 0.5 nM R1881 - cell viability counter screen (AID 1259242); conditions: MDA-kb2 viability, CellTiter-Fluor protease fluorescence, 16 h; series mostly up to 92.4 µM; further: nearly all actives have a fitted effect of over 45% in size; further: potency means the concentration at half of the fitted maximal effect
# Procedure, shortened: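 MDA-kb2 cells (human breast carcinoma, stably carrying MMTV-luciferase reporter) were exposed to compounds with 0.5 nM R1881 (final) for 16 hr at 37C, 0% CO2; viability then read as live-cell protease fluorescence (CellTiter-Fluor, 30 min) in the same wells.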
# [4] = qHTS assay to identify small molecule HDAC inhibitors (AID 1259364); conditions: HCT-116 HDAC-Glo I/II luminescence, 2 h; series mostly up to 92.4 µM; further: top concentration of the series differs between compounds; nearly all actives have a fitted effect of over 45% in size
# Procedure, shortened: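 Wild-type HCT-116 cells were plated overnight, exposed to compounds for 2 h at 37 °C, then given HDAC-Glo class I/II luminogenic reagent for 30 min at room temperature before luminescence was read.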
# [5] = qHTS assay to identify small molecule HDAC inhibitors - cell viability counter screen (AID 1259365); conditions: HCT-116 viability, CellTiter-Glo ATP luminescence, 2 h; series mostly up to 92.4 µM; further: nearly all actives have a fitted effect of over 50% in size
# Procedure, shortened: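 Cytotoxicity was gauged in wild-type HCT-116 cells after a brief 2hr treatment with DMSO-dissolved compounds at 37C and 5% CO2, using CellTiter-Glo luminescence developed for 30min at room temperature.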
# [6] = qHTS assay to identify small molecule agonists of the sonic hedgehog signaling (Shh) pathway - cell viability counter screen (AID 1259366); conditions: NIH/3T3 Gli1-Luc viability, CellTiter-Fluor, 24 h; series mostly up to 92.4 µM; further: nearly all actives have a fitted effect of over 50% in size; further: potency means the concentration at half of the fitted maximal effect
# Procedure, shortened: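 Stable Gli1-Luc NIH/3T3 clone, 2,000 cells/well. Compound exposure 24hr at 37C. Read-out: CellTiter-Fluor fluorescence.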
# [7] = qHTS assay to identify small molecule antagonists of the sonic hedgehog signaling (Shh) pathway - cell viability counter screen (AID 1259367); conditions: NIH/3T3 Gli1-Luc viability, CellTiter-Fluor, 24 h; series mostly up to 92.4 µM; further: nearly all actives have a fitted effect of over 55% in size; further: potency means the concentration at half of the fitted maximal effect
# Procedure, shortened: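 Cells: 3T3 Gli1-Luc, 2,000/well, 4 hr pre-incubation. Compounds in DMSO, then conditioned medium. Incubation 24 hr, 37C, 5% CO2. CellTiter-Fluor at 23 hr, 1 hr, fluorescence.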
# [8] = qHTS assay to identify small molecule agonists of the sonic hedgehog signaling (Shh) pathway (AID 1259368; calls by dose curve; further: nearly all actives have a fitted effect of over 15% in size); conditions: NIH/3T3 Gli1-Luc reporter, luciferase, 24 h; series mostly up to 92.4 µM
# Procedure, shortened: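 NIH/3T3-derived 3T3Gli1-Luc cells carrying a stably integrated Gli1 response element–firefly luciferase reporter were plated, left 4 hr at 37 C, then given compounds in DMSO for 24 hr. Luminescence was read 30 min after adding luciferase reagent.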
# [9] = qHTS assay to identify small molecule antagonists of the sonic hedgehog signaling (Shh) pathway (AID 1259369; calls by dose curve; further: nearly all actives have a fitted effect of over 45% in size; further: potency means the concentration at half of the fitted maximal effect); conditions: NIH/3T3 Gli1-Luc reporter, Shh antagonist, luminescence 24 h; series mostly up to 92.4 µM
# Procedure, shortened: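 NIH/3T3-derived 3T3Gli1-Luc cells with stably integrated Gli1-Luc reporter were preincubated 4hr at 37 C, then given compounds in DMSO plus Shh conditioned medium and incubated 24hr. Firefly luciferase luminescence read after 30min reagent at room temperature.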
# [10] = molecular target: Estrogen receptor beta (Homo sapiens) (UniProt Q92731); test: qHTS assay to identify small molecule agonists of the estrogen receptor beta (ER-beta) signaling pathway (AID 1259377; active means well fitted activation curve with a large enough effect in the signal ratio in the repeat runs, not every such curve was filed as active; the % refers to the signal ratio); conditions: ER-beta-UAS-bla HEK293T, beta-lactamase FRET ratio, 16 h; series mostly up to 92.4 µM
# Chain of Estrogen receptor beta (Homo sapiens) (Q92731 whole entry, looked up): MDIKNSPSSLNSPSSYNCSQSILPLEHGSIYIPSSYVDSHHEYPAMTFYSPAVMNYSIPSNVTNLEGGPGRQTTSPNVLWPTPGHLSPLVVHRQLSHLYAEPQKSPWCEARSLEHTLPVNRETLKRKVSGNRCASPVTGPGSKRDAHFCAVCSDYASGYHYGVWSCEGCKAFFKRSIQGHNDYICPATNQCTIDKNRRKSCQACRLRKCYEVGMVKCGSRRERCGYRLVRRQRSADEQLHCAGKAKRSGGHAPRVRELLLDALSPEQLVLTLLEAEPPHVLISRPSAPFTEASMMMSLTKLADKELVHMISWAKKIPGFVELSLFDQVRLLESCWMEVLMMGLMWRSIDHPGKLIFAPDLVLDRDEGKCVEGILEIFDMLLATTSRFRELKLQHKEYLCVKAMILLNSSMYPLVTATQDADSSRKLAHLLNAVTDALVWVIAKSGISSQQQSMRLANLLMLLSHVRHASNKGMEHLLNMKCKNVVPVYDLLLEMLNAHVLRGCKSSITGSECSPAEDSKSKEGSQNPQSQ
# Procedure, shortened: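 Measured by fluorescence intensity from a B/G FRET beta-lactamase substrate (2 h, room temperature) in ER-beta-UAS-bla HEK293T cells treated with DMSO-dissolved compounds for 16 hr at 37C and 5% CO2.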
# [11] = qHTS assay to identify small molecule agonists of the androgen receptor (AR) signaling pathway in the presence of an antagonist - cell viability counter screen (AID 1259379); conditions: MDA-kb2 viability, CellTiter-Fluor, 16 h; series mostly up to 92.4 µM; further: nearly all actives have a fitted effect of over 25% in size; further: potency means the concentration at half of the fitted maximal effect
# Procedure, shortened: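 MDA-kb2 human breast carcinoma cells (stable MMTV-luciferase, AR/GR responsive) were seeded 3,000 cells/well, pre-incubated 5 hr at 37C without CO2, then given 3.0uM nilutamide and compounds at 15 concentrations for 16 hr. Viability was read by CellTiter-Fluor fluorescence.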
# [12] = qHTS assay to identify small molecule agonists of the estrogen receptor beta (ER-beta) signaling pathway - cell viability counter screen (AID 1259380); conditions: ER-beta-bla HEK293T viability, CellTiter-Glo luminescence, 16 h; series mostly up to 92.4 µM; further: nearly all actives have a fitted effect of over 30% in size; further: potency means the concentration at half of the fitted maximal effect
# Procedure, shortened: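 ER-beta-UAS-bla HEK293T cells in medium with 2% charcoal-stripped FBS were preincubated 6 hr at 37C, dosed with compound in DMSO for 16 hr, then after the bla read, CellTiter-Glo was added for 30 min at room temperature; luminescence recorded.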
# [13] = qHTS assay to identify small molecule antagonists of the estrogen receptor beta (ER-beta) signaling pathway - cell viability counter screen (AID 1259382); conditions: ER-beta-UAS-bla HEK293T viability, CellTiter-Glo luminescence, 16 h; series mostly up to 92.4 µM;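 further: HEK293T cells carrying ER-beta-UAS-bla reporter stimulated with estradiol; nearly all actives have a fitted effect of over 55% in size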
# Procedure, shortened: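 ER-beta-UAS-bla HEK293T cells (2,000/well, 2% charcoal-stripped FBS) were pre-incubated 6 hr at 37C, then given compound plus 1nM final 17-beta-estradiol for 16 hr. Viability was read in the same wells by CellTiter-Glo luminescence after 30 min at room temperature.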
# [14] = molecular target: Estrogen receptor (Homo sapiens) (UniProt P03372); test: qHTS assay to identify small molecule agonists of the estrogen receptor alpha (ER-alpha) signaling pathway in the presence of an antagonist (AID 1259383; calls by dose curve; further: top concentration of the series differs between compounds; nearly all actives have a fitted effect of over 15% in size); conditions: VM7Luc4E2 cells, ERE-luciferase, +ICI-182,780, 22 h; series mostly up to 92.4 µM
# Chain of Estrogen receptor (Homo sapiens) (P03372 whole entry, looked up): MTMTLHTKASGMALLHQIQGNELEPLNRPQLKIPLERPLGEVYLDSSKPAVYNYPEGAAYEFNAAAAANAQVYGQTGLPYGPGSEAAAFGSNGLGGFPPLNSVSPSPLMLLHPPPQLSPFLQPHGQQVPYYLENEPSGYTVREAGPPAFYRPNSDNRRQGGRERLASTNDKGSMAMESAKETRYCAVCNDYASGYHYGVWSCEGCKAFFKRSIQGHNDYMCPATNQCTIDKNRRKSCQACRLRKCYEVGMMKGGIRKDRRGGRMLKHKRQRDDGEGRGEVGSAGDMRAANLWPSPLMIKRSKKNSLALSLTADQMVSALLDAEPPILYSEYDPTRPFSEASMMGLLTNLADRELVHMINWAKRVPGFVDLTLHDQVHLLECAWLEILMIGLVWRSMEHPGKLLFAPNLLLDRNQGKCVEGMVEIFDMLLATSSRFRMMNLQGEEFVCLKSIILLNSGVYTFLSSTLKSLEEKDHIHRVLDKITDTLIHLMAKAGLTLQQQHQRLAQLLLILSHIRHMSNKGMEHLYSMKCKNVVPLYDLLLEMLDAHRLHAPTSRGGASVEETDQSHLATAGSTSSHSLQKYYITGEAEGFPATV
# Procedure, shortened: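 VM7Luc4E2 cells (endogenous full-length ER-alpha, 4×ERE-luciferase) were precultured 5 days in phenol red-free medium with 10% charcoal-stripped FBS, given 10.0nM ICI-182,780 (final), then treated with compounds at 15 concentrations for 22hr at 37C; luminescence read with ONE-Glo.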
# [15] = qHTS assay to identify small molecule agonists or antagonists of the thyroid stimulating hormone receptor (TSHR) signaling pathway - wild type cell line counter screen (AID 1259384; calls by dose curve); conditions: HEK293 wild type, cAMP HTRF counter-screen, stronger effect = higher value; series mostly up to 92.4 µM
# Procedure, shortened: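 Counter screen in untransfected Hek293: compounds (15-point titration, triplicate) plus phosphodiesterase inhibitor Ro20-1724 added after 18 h plating; 30 min RT. Intracellular cAMP via competitive d2/cryptate immunoassay, 1 h incubation.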
# [16] = molecular target: Estrogen receptor (Homo sapiens) (UniProt P03372); test: qHTS assay to identify small molecule antagonists of the estrogen receptor alpha (ER-alpha) signaling pathway using the BG1 cell line in the presence of 0.1 nM 17-beta-estradiol (AID 1259244); conditions: VM7Luc4E2 (BG1) ERE-luciferase, antagonist mode, 0.1 nM E2, 22 h; series mostly up to 92.4 µM; further: nearly all actives have a fitted effect of over 50% in size
# Procedure, shortened: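 VM7Luc4E2 cells (endogenous full-length ER-alpha, stable 4xERE-luciferase) were grown 5 days in phenol red-free medium with charcoal-stripped FBS, then exposed 22 h at 37C to compounds plus 0.1 nM (final) 17beta-estradiol; ONE-Glo luminescence read-out.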
# [17] = molecular target: Estrogen receptor beta (Homo sapiens) (UniProt Q92731); test: qHTS assay to identify small molecule antagonists of the estrogen receptor beta (ER-beta) signaling pathway (AID 1259378; active means well fitted inhibition curve with a large enough effect in the signal ratio in the repeat runs, not every such curve was filed as active; the % refers to the signal ratio; further: potency means the concentration at half of the fitted maximal effect); conditions: ER-beta-UAS-bla HEK293T, beta-lactamase FRET ratio, 16 h; series mostly up to 92.4 µM
# Procedure, shortened: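 Antagonist mode: compounds added to beta-lactamase reporter HEK293T ER-beta-UAS cells stimulated with E2 (1nM final), 16 hr at 37C. LiveBLAzer B/G FRET substrate, 2 hours room temperature, fluorescence read-out.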
# [18] = molecular target: Androgen receptor (Homo sapiens) (UniProt P10275); test: qHTS assay to identify small molecule antagonists of the androgen receptor (AR) signaling pathway using the MDA cell line in the presence of 0.5 nM R1881 (AID 1259243); conditions: MDA-kb2 MMTV-luciferase, R1881 0.5 nM, 16 h; series mostly up to 92.4 µM; further: nearly all actives have a fitted effect of over 50% in size
# Chain of Androgen receptor (Homo sapiens) (P10275 whole entry, looked up): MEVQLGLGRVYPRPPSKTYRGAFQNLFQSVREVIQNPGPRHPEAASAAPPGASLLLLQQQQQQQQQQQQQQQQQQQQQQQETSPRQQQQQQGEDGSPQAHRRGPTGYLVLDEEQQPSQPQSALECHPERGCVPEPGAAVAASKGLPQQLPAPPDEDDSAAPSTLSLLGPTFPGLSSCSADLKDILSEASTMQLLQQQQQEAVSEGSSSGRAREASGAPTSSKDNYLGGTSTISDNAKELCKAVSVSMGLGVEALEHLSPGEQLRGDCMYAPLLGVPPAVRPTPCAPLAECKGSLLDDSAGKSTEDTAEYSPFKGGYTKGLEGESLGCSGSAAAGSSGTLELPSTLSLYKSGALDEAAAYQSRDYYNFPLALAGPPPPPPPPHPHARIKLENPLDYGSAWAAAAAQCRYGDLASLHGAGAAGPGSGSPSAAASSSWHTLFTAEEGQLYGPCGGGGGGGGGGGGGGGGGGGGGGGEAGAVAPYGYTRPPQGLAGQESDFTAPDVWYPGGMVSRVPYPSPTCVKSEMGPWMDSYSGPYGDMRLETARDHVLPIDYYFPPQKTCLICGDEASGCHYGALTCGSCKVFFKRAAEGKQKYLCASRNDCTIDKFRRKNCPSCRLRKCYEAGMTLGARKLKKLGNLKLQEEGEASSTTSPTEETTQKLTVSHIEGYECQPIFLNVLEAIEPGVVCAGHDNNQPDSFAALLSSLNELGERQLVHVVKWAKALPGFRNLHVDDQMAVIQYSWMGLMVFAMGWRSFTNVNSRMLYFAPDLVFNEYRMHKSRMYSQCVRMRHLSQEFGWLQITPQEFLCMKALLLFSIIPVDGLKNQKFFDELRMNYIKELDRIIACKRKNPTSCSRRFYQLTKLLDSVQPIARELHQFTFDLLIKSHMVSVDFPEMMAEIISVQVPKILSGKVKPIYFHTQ
# Procedure, shortened: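 MDA-kb2 human breast carcinoma cells carrying an MMTV-luciferase reporter (AR- and GR-responsive) were plated, rested 5 hr at 37C, dosed with compounds, then stimulated with 0.5 nM R1881 (final) for 16 hr; luminescence was read after ONE-Glo.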
# [19] = molecular target: Androgen receptor (Homo sapiens) (UniProt P10275); test: qHTS assay to identify small molecule agonists of the androgen receptor (AR) signaling pathway in the presence of an antagonist (AID 1259381; calls by dose curve; further: nearly all actives have a fitted effect of over 15% in size); conditions: MDA-kb2 MMTV-luciferase, AR agonist + nilutamide, 16 h; series mostly up to 92.4 µM
# Procedure, shortened: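 MDA-kb2 human breast carcinoma cells carrying an MMTV-luciferase reporter (AR- and GR-responsive) were treated with compounds at 15 concentrations plus 3.0uM final nilutamide for 16hr at 37C without CO2; luminescence was read after ONE-Glo addition.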
Structure (SMILES),Potency [1],Potency [2],Potency [3],Potency [4],outcome [5],Potency [6],Potency [7],Potency [8],Potency [9],Potency [10],Potency [11],Potency [12],Potency [13],Potency [14],outcome [15],Potency [16],Potency [17],Potency [18],outcome [19]
O=C1OC2(c3cc(Br)c(O)c(Br)c3Oc3c2cc(Br)c(O)c3Br)c2c(Cl)c(Cl)c(Cl)c(Cl)c21,3.47 µM (active) and 16.7 µM (active),8.64 µM (active) and 23.4 µM (active),6.12 µM (active) and 18.6 µM (active),inactive,inactive,9.7 µM (active) and 16.6 µM (active),3.86 µM (active) and 14.8 µM (active),inactive,inactive,inactive,21.7 µM (active) and 16.6 µM (active),inactive,inactive,inactive,inactive,,,,
NC=O,inactive,inactive,inactive,inactive,inactive,,inactive,inactive,,inactive,inactive,inactive,inactive,,,,,,
COc1ccccc1/C=C/C=O,inactive,inactive,inactive,inactive,inactive,,inactive,inactive,35.3 µM (active) and inactive,inactive,,55.9 µM (active),inactive,inactive,inactive,inactive,,,
O=Cc1ccccc1O,inactive,inactive,inactive,inactive,inactive,inactive,inactive,inactive,,,inactive,inactive,inactive,,inactive,inactive,,,
Nc1ccc(Nc2ccccc2)cc1,inactive,inactive,inactive,inactive,inactive,,48.6 µM (active),inactive,,,inactive,24.3 µM (active),inactive,,,inactive,,,
CC(=O)O[C@]1(C(C)=O)CC[C@H]2[C@@H]3C=C(Cl)C4=CC(=O)[C@@H]5C[C@@H]5[C@]4(C)[C@H]3CC[C@@]21C,inactive,inactive,inactive,inactive,inactive,inactive,inactive,inactive,4.32 µM (active) and 27.3 µM (active) and inactive,inactive,inactive,inactive,inactive,,inactive,,54.5 µM (active),,
c1ccc(Nc2ccccc2)cc1,inactive,inactive,inactive,inactive,inactive,,inactive,inactive,inactive,inactive,,inactive,inactive,,inactive,,24.3 µM (active) and inactive,,
CCC(C)(O)CCCC(C)C (stereo not given),inactive,inactive,inactive,inactive,inactive,,inactive,inactive,inactive,,,inactive,inactive,inactive,inactive,inactive,,,
Cc1cccc(C(=O)O)c1,inactive,inactive,,inactive,inactive,13.5 µM (active) and inactive,3.03 µM (active) and inactive,inactive,381 nM (active) and inactive,inactive,inactive,inactive,inactive,,inactive,inactive,,inactive,inactive
CCC(C)CO (stereo not given),inactive and 49 µM (active),inactive,inactive,inactive,inactive,inactive,inactive,inactive,,,inactive,inactive,inactive,,inactive,inactive,,,
CCCCC(CC)COCC1CO1 (stereo not given),inactive,inactive,inactive,inactive,inactive,,inactive,inactive,inactive,inactive,,inactive,inactive,inactive,inactive,inactive,,,
COC(=O)CCC(=O)OC,inactive,inactive,inactive,inactive,inactive,inactive,inactive,inactive,,,,inactive,inactive,,inactive,inactive,,,
CC(C)=CCC/C(C)=C\CO,inactive,inactive,inactive,inactive,inactive,,inactive,inactive,,,,inactive,inactive,,inactive,,,,
